Results from PubChem BioAssay (Tox21).
Records with an inconclusive call do not appear. Entries that show only a call come without a potency. Values without a mark were called inactive. Active and inactive are the calls of the source. Unless noted, calls come from the whole dose curve; as a rule, active = well fitted curve in the direction sought with a large enough effect in the repeat runs; inconclusive = weak or mixed curves; inactive = no such curve, though single readings can be large; an effect the other way counts as inactive or inconclusive.

Tests used:
[1] = qHTS assay to identify aromatase inhibitors - cell viability counter screen (AID 743084);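 note: cells stimulated with testosterone during compound exposure; nearly all actives have a fitted effect of over 55% in size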
[2] = qHTS assay to identify small molecule that activate the aryl hydrocarbon receptor (AhR) signaling pathway - cell viability counter screen (AID 743086);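 note: HepG2 liver cells carrying the AhR DRE luciferase reporter; series mostly up to about 70 µM; nearly all actives have a fitted effect of over 45% in size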
Method in brief: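 HepG2-AhR-luc (HG2L7.5c1) cells, 4000/well, treated 24 h at 37 C with compound; viability measured as CellTiter-Fluor fluorescence after 30 min in the same wells as the luciferase read.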

[3] = target: Peroxisome proliferator-activated receptor gamma (Homo sapiens) (UniProt P37231); assay: qHTS assay to identify small molecule antagonists of the peroxisome proliferator-activated receptor gamma (PPARg) signaling pathway (AID 743191; calls by dose curve; note: series mostly up to about 63 µM; nearly all actives have a fitted effect of over 30% in size)
Sequence of Peroxisome proliferator-activated receptor gamma (Homo sapiens) (P37231 whole entry, looked up): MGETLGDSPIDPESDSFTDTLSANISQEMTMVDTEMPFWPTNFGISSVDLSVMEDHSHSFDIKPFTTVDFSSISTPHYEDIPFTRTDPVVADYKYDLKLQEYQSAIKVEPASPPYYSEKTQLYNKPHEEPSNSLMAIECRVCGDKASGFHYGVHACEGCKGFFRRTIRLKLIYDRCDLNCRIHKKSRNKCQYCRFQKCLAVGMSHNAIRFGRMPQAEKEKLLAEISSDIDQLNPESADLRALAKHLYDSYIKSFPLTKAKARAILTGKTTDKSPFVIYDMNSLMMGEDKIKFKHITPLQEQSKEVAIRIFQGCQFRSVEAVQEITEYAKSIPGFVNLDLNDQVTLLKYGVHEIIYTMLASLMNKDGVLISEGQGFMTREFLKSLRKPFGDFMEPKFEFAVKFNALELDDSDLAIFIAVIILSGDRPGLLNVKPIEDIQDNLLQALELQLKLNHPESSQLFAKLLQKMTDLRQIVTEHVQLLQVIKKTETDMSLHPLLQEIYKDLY
Method in brief: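 GeneBLAzer PPARg UAS-bla HEK293H cells, 5 h post-plating, exposed to compounds 17 h at 37C. LiveBLAzer B/G FRET substrate added for 1 h at room temperature; beta-lactamase reporter read by fluorescence intensity.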

[4] = qHTS assay to identify small molecule antagonists of the peroxisome proliferator-activated receptor gamma (PPARg) signaling pathway - cell viability counter screen (AID 743194); note: nearly all actives have a fitted effect of over 55% in size
Method in brief: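 Cytotoxicity counter screen in PPARg-bla HEK293H cells, same wells as reporter assay. Compounds plus 50 nM rosiglitazone (final) for 17 h at 37 C, then viability read by CellTiter-Glo luminescence.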

[5] = qHTS assay for small molecule agonists of the antioxidant response element (ARE) signaling pathway (AID 743202; active = well fitted activation curve with a large enough effect in the signal ratio in the repeat runs, not every such curve was filed as active; the % refers to the signal ratio)
Method in brief: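 ARE-bla HepG2 cells (beta-lactamase reporter under the antioxidant response element), plated 5 hours, then exposed to compounds 16 hours at 37 C. LiveBLAzer B/G FRET substrate added for 2 hours at room temperature; fluorescence intensity read.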

[6] = qHTS assay for small molecule agonists of the antioxidant response element (ARE) signaling pathway - cell viability counter screen (AID 743203; calls by dose curve; note: nearly all actives have a fitted effect of over 55% in size)
Method in brief: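 Seeded at 2,000 cells/well, ARE-bla HepG2 cells were incubated 5 hrs before compound addition. After 16 hrs of treatment at 37C with 5% CO2, CellTiter-Glo reagent was added and luminescence read 30 min later.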

[7] = qHTS assay for small molecule activators of the heat shock response signaling pathway - cell viability counter screen (AID 743209); note: nearly all actives have a fitted effect of over 50% in size
Method in brief: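 First, HSE-bla HeLa cells were seeded at 1500 cells/well and kept overnight at 37 C. Next, compounds were pinned in and incubated 5 h. After the FRET substrate step, CellTiter-Glo was added and luminescence read 30 min later.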

[8] = qHTS assay for small molecule activators of the heat shock response signaling pathway (AID 743210; active = well fitted activation curve with a large enough effect in the signal ratio in the repeat runs, with a control signal flat, not every such curve was filed as active; the % refers to the signal ratio; note: series mostly up to about 63 µM)
Method in brief: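 HSE-bla HeLa cells (beta-lactamase reporter under heat shock response elements), plated overnight, then exposed to compounds 5 h at 37 C; LiveBLAzer B/G FRET substrate added, 2.5 h at room temperature, fluorescence intensity read.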

[9] = qHTS assay to identify small molecule agonists of the peroxisome proliferator-activated receptor delta (PPARd) signaling pathway - cell viability counter screen (AID 743211); note: nearly all actives have a fitted effect of over 55% in size
Method in brief: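 PPARd-bla HEK293H cells (3000/well) were pre-incubated 5 h at 37 C, then exposed to compound for 17 h at 37 C. After 2 h with LiveBLAzer substrate, CellTiter-Glo was added to the same wells; luminescence read after 30 min at room temperature.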

[10] = target: Peroxisome proliferator-activated receptor delta (Homo sapiens) (UniProt Q03181); assay: qHTS assay to identify small molecule agonists of the peroxisome proliferator-activated receptor delta (PPARd) signaling pathway (AID 743212; calls by dose curve)
Sequence of Peroxisome proliferator-activated receptor delta (Homo sapiens) (Q03181 whole entry, looked up): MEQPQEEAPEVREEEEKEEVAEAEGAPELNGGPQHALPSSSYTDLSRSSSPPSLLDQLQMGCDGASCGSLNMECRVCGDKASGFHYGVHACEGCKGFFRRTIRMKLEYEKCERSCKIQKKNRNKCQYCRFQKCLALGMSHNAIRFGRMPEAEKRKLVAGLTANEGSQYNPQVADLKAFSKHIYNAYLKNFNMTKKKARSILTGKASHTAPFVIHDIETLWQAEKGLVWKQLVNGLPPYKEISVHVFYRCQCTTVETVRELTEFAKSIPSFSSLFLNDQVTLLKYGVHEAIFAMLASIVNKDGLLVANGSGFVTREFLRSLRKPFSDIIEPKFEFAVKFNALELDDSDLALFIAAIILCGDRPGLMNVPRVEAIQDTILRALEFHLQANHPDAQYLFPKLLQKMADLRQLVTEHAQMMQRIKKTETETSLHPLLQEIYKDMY
Method in brief: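 GeneBLAzer UAS-bla HEK293H cells carrying a PPARδ construct were exposed to compounds at 37 °C. Beta-lactamase activity was read by FRET fluorescence after 2 h at room temperature with LiveBLAzer B/G substrate.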

[11] = target: Peroxisome proliferator-activated receptor delta (Homo sapiens) (UniProt Q03181); assay: qHTS assay to identify small molecule antagonists of the peroxisome proliferator-activated receptor delta (PPARd) signaling pathway (AID 743215; active = well fitted inhibition curve with a large enough effect in the signal ratio in the repeat runs, not every such curve was filed as active; the % refers to the signal ratio;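 note: cells stimulated with agonist L165041 at 300 nM final during compound exposure; series mostly up to about 62 µM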)
Method in brief: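 Inhibition of L165041-driven (300 nM final) PPARd signaling is scored in HEK293H UAS-bla cells. Exposure lasts 17 h at 37 C; beta-lactamase activity is then read by FRET substrate fluorescence after 2 h at room temperature.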

[12] = qHTS assay to identify small molecule agonists of the farnesoid-X-receptor (FXR) signaling pathway - cell viability counter screen (AID 743218); note: nearly all actives have a fitted effect of over 45% in size
Method in brief: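 Cytotoxicity counter-screen run in parallel, same wells: FXR-UAS-bla HEK 293T cells dosed 16 h at 37 C, viability read by CellTiter-Glo luminescence after 30 min at room temperature.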

[13] = target: Vitamin D3 receptor (Homo sapiens) (UniProt P11473); assay: qHTS assay to identify small molecule agonists of the vitamin D receptor (VDR) signaling pathway (AID 743222; calls by dose curve)
Sequence of Vitamin D3 receptor (Homo sapiens) (P11473 whole entry, looked up): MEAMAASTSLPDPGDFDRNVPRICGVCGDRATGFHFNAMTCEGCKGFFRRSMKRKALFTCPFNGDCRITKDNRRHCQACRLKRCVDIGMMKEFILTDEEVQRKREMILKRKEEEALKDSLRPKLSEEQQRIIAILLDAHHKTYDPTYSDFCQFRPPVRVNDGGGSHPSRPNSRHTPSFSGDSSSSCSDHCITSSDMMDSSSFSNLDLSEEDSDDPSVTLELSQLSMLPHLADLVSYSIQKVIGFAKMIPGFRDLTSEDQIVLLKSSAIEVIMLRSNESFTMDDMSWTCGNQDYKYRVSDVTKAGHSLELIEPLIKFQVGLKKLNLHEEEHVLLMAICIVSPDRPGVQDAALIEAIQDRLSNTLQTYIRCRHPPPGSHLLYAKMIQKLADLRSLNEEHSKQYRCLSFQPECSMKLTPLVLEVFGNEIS
Method in brief: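 Quantitative HTS agonist-mode screen: compounds in DMSO were pin-transferred onto VDR-bla cells and incubated 16 h at 37C, 5% CO2. Reporter activity was detected with LiveBLAzer B/G FRET substrate after 2 h at room temperature.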

[14] = target: Vitamin D3 receptor (Homo sapiens) (UniProt P11473); assay: qHTS assay to identify small molecule antagonists of the vitamin D receptor (VDR) signaling pathway (AID 743223; active = well fitted inhibition curve with a large enough effect in the signal ratio in the repeat runs, not every such curve was filed as active; the % refers to the signal ratio)
Method in brief: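 VDR-bla cells were treated with compound plus 3 nM final 1alpha,25-dihydroxyvitamin D3 for 16 h at 37C. Beta-lactamase reporter read by B/G FRET substrate fluorescence after 2 h at room temperature. qHTS format.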

[15] = target: Peroxisome proliferator-activated receptor gamma (Homo sapiens) (UniProt P37231); assay: qHTS assay to identify small molecule agonists of the peroxisome proliferator-activated receptor gamma (PPARg) signaling pathway (AID 743094; active = well fitted activation curve with a large enough effect in the signal ratio in the repeat runs, not every such curve was filed as active; the % refers to the signal ratio)
Method in brief: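 Quantitative HTS agonist mode: stable HEK293H line with UAS-beta-lactamase reporter under PPARg control, 17 h compound exposure at 37C, fluorescence after 1 h FRET substrate loading at room temperature.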

[16] = qHTS assay to identify small molecule antagonists of the farnesoid-X-receptor (FXR) signaling pathway - cell viability counter screen (AID 743221; active = well fitted cell-killing curve with a large enough effect in the repeat runs, not every such curve was filed as active; note: nearly all actives have a fitted effect of over 50% in size)
Method in brief: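 GeneBLAzer FXR-UAS-bla HEK 293T cells, compound plus chenodeoxycholic acid (50 uM final), 16 h at 37 C. CellTiter-Glo added to the same wells after the beta-lactamase read; luminescence read after 30 min at room temperature as viability.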

[17] = target: Aryl hydrocarbon receptor (Homo sapiens) (UniProt P35869); assay: qHTS assay to identify small molecule that activate the aryl hydrocarbon receptor (AhR) signaling pathway (AID 743085); note: nearly all actives have a fitted effect of over 15% in size; note: potency is the fitted concentration of half-maximal effect;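 for activation: HG2L7.5c1 human HepG2 liver cells with stably integrated DRE-driven firefly reporter; series mostly up to about 70 µM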
Sequence of Aryl hydrocarbon receptor (Homo sapiens) (P35869 whole entry, looked up): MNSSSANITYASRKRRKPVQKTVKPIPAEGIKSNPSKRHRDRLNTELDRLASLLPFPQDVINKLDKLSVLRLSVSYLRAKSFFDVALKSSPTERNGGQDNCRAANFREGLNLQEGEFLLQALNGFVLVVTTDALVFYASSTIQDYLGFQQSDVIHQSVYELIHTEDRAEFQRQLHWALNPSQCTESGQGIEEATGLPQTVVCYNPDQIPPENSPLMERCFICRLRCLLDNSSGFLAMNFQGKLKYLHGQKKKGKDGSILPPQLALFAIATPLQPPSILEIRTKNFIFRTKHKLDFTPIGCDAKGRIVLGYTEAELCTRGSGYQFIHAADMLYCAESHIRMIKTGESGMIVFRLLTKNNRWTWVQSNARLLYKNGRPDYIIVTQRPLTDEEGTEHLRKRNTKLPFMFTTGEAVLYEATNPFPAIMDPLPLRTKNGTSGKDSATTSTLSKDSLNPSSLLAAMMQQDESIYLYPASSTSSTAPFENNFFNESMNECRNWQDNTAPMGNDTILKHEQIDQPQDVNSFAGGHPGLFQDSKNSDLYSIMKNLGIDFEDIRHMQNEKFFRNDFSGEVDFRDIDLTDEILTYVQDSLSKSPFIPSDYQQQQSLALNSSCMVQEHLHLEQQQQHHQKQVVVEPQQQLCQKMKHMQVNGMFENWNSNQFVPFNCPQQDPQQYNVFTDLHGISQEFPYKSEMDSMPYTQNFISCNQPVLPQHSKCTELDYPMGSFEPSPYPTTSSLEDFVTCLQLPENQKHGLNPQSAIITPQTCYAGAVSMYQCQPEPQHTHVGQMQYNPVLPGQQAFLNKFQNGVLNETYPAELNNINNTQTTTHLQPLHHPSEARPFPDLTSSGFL
Method in brief: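 HepG2 cells stably carrying a 20-DRE firefly luciferase reporter (HG2L7.5c1) treated with compound for 24 hr at 37C. Luciferase read by ONE-Glo luminescence, with CellTiter-Fluor viability read first.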

[18] = qHTS assay to identify small molecule antagonists of the peroxisome proliferator-activated receptor delta (PPARd) signaling pathway - cell viability counter screen (AID 743213); note: nearly all actives have a fitted effect of over 50% in size
Method in brief: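 PPARd-bla HEK293H cells were treated with compounds plus agonist L165041 (300 nM final) for 17 h at 37 C. Viability was then read in the same wells by CellTiter-Glo luminescence after 30 min at room temperature.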

[19] = target: Bile acid receptor (Homo sapiens) (UniProt Q96RI1); assay: qHTS assay to identify small molecule antagonists of the farnesoid-X-receptor (FXR) signaling pathway (AID 743217; active = well fitted inhibition curve with a large enough effect in the signal ratio in the repeat runs, not every such curve was filed as active; the % refers to the signal ratio)
Sequence of Bile acid receptor (Homo sapiens) (Q96RI1 whole entry, looked up): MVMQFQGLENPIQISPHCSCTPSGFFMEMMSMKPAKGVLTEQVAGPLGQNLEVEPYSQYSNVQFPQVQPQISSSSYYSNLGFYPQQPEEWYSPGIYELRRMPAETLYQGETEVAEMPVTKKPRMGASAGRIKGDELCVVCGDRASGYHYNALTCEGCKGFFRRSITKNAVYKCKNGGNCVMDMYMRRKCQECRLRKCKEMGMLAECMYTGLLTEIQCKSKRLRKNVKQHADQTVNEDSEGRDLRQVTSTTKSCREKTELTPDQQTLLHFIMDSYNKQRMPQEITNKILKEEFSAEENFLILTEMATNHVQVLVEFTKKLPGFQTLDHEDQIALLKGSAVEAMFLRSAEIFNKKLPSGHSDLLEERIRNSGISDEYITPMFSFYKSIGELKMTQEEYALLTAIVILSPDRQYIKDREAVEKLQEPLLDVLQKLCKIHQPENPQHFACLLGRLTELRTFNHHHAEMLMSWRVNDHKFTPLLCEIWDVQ
Method in brief: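 Antagonist mode against 50 uM (final) chenodeoxycholic acid stimulation in FXR-bla HEK 293T cells, 16 h at 37 °C. Inhibition detected as reduced beta-lactamase activity via LiveBLAzer B/G FRET fluorescence after 2 h at room temperature.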

[20] = target: Bile acid receptor (Homo sapiens) (UniProt Q96RI1); assay: qHTS assay to identify small molecule agonists of the farnesoid-X-receptor (FXR) signaling pathway (AID 743220; active = well fitted activation curve with a large enough effect in the signal ratio in the repeat runs, not every such curve was filed as active; the % refers to the signal ratio)
Method in brief: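 Beta-lactamase reporter under UAS control in GeneBLAzer FXR HEK 293T cells (5000/well) measured with LiveBLAzer FRET substrate after 2 h at room temperature. Compound exposure lasted 16 h at 37C.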

SMILES	Potency [1]	Potency [2]	Potency [3]	outcome [4]	Potency [5]	outcome [6]	outcome [7]	outcome [8]	outcome [9]	outcome [10]	outcome [11]	outcome [12]	outcome [13]	outcome [14]	Potency [15]	outcome [16]	Potency [17]	outcome [18]	outcome [19]	outcome [20]
CC(C)(C)OC(=O)c1cccc(N)c1	inactive	inactive	inactive	inactive	inactive	inactive	inactive	inactive	inactive	inactive	inactive	inactive	inactive	inactive	–	–	–	–	–	–
CC(COc1ccccc1)NN (centres undefined)	inactive	inactive	–	–	inactive	inactive	inactive	inactive	inactive	inactive	inactive	inactive	inactive	inactive	inactive	inactive	–	–	–	–
CC(C)(CCC(=O)O)C(=O)O	inactive	–	–	inactive	–	inactive	–	inactive	inactive	–	–	inactive	inactive	inactive	inactive	inactive	inactive	inactive	–	–
CC(C)(C#N)Nc1nc(Cl)nc(NC2CC2)n1	inactive	inactive	inactive	inactive	inactive	inactive	inactive	inactive	inactive	inactive	inactive	inactive	inactive	–	inactive	inactive	–	inactive	inactive	inactive
C=CCCCCCCCCC(=O)OCC	inactive	inactive	–	inactive	–	–	inactive	inactive	inactive	inactive	inactive	inactive	inactive	–	inactive	inactive	–	inactive	–	–
C[N+]12CCC(CC1)C(OC(=O)C(O)(c1ccccc1)c1ccccc1)C2 (centres undefined)	inactive	inactive	inactive	inactive	–	–	inactive	–	–	–	–	inactive	inactive	inactive	inactive	inactive	–	–	–	–
C1CCC2(CCCCO2)OC1	inactive	–	inactive	inactive	inactive	–	inactive	inactive	inactive	inactive	–	inactive	inactive	–	–	inactive	inactive	–	–	–
CC1=C(C/C=C(\C)CCC[C@H](C)CCC[C@H](C)CCCC(C)C)C(=O)c2ccccc2C1=O	inactive	–	–	inactive	inactive	–	–	inactive	inactive	inactive	inactive	inactive	inactive	inactive	inactive	inactive	26.6 µM (active)	inactive	–	–
Cc1ccc(C(=O)c2ccc(CC(=O)O)n2C)cc1	inactive	–	–	inactive	inactive	inactive	–	–	inactive	–	–	inactive	–	inactive	inactive	inactive	inactive	–	–	–
CCOCC(C)O (centres undefined)	inactive	–	inactive	inactive	inactive	inactive	inactive	inactive	inactive	inactive	inactive	inactive	inactive	–	–	inactive	inactive	inactive	–	inactive
CCCCCCC1CCC(=O)O1 (centres undefined)	inactive	inactive	–	inactive	inactive	inactive	inactive	inactive	inactive	inactive	inactive	–	inactive	–	inactive	inactive	–	inactive	–	–
CCCn1cc[n+](C)c1C	inactive	inactive	–	inactive	–	inactive	inactive	inactive	inactive	inactive	inactive	inactive	inactive	inactive	–	inactive	–	inactive	–	–
CC(=O)N1C[C@H](O)C[C@H]1C(=O)O	inactive	–	–	inactive	inactive	–	inactive	inactive	inactive	inactive	inactive	inactive	inactive	inactive	–	inactive	inactive	inactive	–	inactive
C=CC(=O)OCCCl	inactive	–	inactive	inactive	inactive	inactive	inactive	inactive	inactive	–	–	inactive	inactive	inactive	inactive	–	–	inactive	inactive	inactive
CCCc1nn(C)c2c(=O)[nH]c(-c3cc(S(=O)(=O)N4CCN(C)CC4)ccc3OCC)nc12	inactive	inactive	inactive	–	inactive	inactive	inactive	inactive	–	inactive	inactive	inactive	–	inactive	inactive	inactive	–	inactive	–	–
CC(C)COC(=O)c1ccc(N)cc1	inactive	–	inactive	inactive	inactive	inactive	–	inactive	inactive	inactive	–	inactive	inactive	inactive	inactive	inactive	–	–	–	–
CC(C)C[C@@H](N)C(=O)O	inactive	inactive	–	–	inactive	–	inactive	inactive	inactive	inactive	inactive	–	inactive	inactive	–	inactive	–	inactive	–	inactive
CCN1CCOCC1	inactive	inactive	–	inactive	inactive	inactive	inactive	inactive	inactive	inactive	–	inactive	inactive	inactive	inactive	inactive	–	inactive	–	inactive
CN1CCN(c2cc3c(nn2)Oc2ccccc2N3C)CC1	inactive	inactive	–	inactive	inactive	inactive	inactive	–	inactive	inactive	inactive	inactive	inactive	inactive	inactive	inactive	–	inactive	–	–
CC[N+](CC)(CC(=O)Nc1c(C)cccc1C)Cc1ccccc1 (tested in a mixture with another compound)	inactive	inactive	inactive	inactive	inactive	inactive	inactive	–	inactive	–	–	inactive	–	–	inactive	inactive	–	inactive	–	–
